Here are results for 8 molecules from PubChem BioAssay.

Calls of active or inactive are those of the source.

Experiment [1] concerns Plasmodium falciparum Sir2 (PF13_0152, Sir2A). Description: Plasmodium falciparum Sir2A binding compounds – biochemical, small-molecule microarray, 635 nm fluorescence, primary screen (AID 1098).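 Note: score merges spot fluorescence intensity with its signal-to-noise ratio.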 The conditions noted are these: fluorescence 635 nm, higher = more signal.
Experiment [2] can be described thus: probe aDKK1 binding to arrayed compounds – biochemical, biotinylated probe, 635/667 nm fluorescence, primary screen (AID 1099).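 Note: score merges 667nm spot fluorescence with signal to noise across triplicate slides.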 The settings on record: small-molecule microarray, higher = more signal.
A short description of experiment [3]: probe aCHRDL2 binding to arrayed compounds – biochemical, biotinylated probe, 635/667 nm fluorescence, primary screen (AID 1100). The conditions noted are these: small-molecule microarray, higher = more signal.
Experiment [4] can be described thus: change in splice reporter luminescence, either direction, cell-based, HEK293, spliceosome inhibition project, primary screen (AID 1101).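 Note: HEK293 cells carrying a splicing-competent luciferase reporter gene; test concentration not given here.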 The conditions noted are these: HEK293 splicing luciferase reporter, 24 h, higher = more signal, called active from +8 up or from −8 down. On the technique in general: A reporter such as luciferase makes a cellular process visible.

The target in experiment [5] is Fibroblast growth factor 10 (Homo sapiens) (UniProt O15520). Description: compounds binding fibroblast growth factor 10 – biochemical, small-molecule microarray, 635 nm fluorescence, primary screen (AID 1102). The settings on record: FGF10 binding, fluorescence 635 nm, higher = more signal.
Experiment [6] has as its system glycogen synthase kinase-3 (GSK3A per assay name; protocol says GSK3B). Description: compounds binding glycogen synthase kinase-3 – biochemical, small-molecule microarray, 635 nm fluorescence, GSK3A, primary screen (AID 1103). Note: the record names both GSK3A and GSK3B. The conditions noted are these: fluorescence 635 nm, higher = more signal.
The target in experiment [7] is Epidermal growth factor receptor (Homo sapiens) (UniProt P00533). The experiment is described as follows: compounds binding epidermal growth factor receptor – biochemical, small-molecule microarray, 635 nm fluorescence, primary screen (AID 1104).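 Note: score merges 667 nm emission intensity with spot signal to noise over triplicate slides.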 The conditions noted are these: EGFR binding, higher = more signal.
Experiment [8] deals with Follistatin-related protein 3 (Homo sapiens) (UniProt O95633). Description: compounds binding follistatin-related protein 3 – biochemical, small-molecule microarray, 635 nm fluorescence, primary screen (AID 1105).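 Note: score merges emission near 667 nm and signal to noise per printed spot across three slides.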 The settings on record: FSTL3 binding, higher = more signal.
Experiment [9] deals with Dickkopf-related protein 1 (Homo sapiens) (UniProt O94907). Description: small molecules binding DKK1 protein – biochemical, small-molecule microarray, 635 nm fluorescence scan, primary screen (AID 1106).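 Note: score merges emission near 667 nm with signal to noise over three replicate slides.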 The settings on record: higher = more signal.
In experiment [10] the test system is Inhibin beta A chain (activin A). The experiment is described as follows: small molecules binding activin A – biochemical, small-molecule microarray, 635 nm fluorescence scan, primary screen (AID 1107).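 Note: mouse activin A protein probed at 4.33 µg/mL on printed slides; score merges bound-protein fluorescence near 667 nm with spot signal-to-noise.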 The conditions noted are these: INHBA, higher = more signal.
In experiment [11] the test system is Human papillomavirus type 1a protein E7 (residues 44-93). The experiment is described as follows: small molecules binding HPV E7 44-93 – biochemical, small-molecule microarray, residues 44-93, 635 nm fluorescence, primary screen (AID 1108).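 Note: E7 fragment applied at 1 µg/mL in TBST for 1 h at 4 C; score combines spot fluorescence with its signal to noise ratio.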 The settings on record: fluorescence 635 nm, higher = more signal.
Experiment [12] in a line: hepatitis C replication reporter changes, two-sided – Huh7 cells, luciferase reporter, HCV replication inhibitor project, primary screen (AID 1109).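 Note: huh7 hepatoma cells harbouring a luciferase neomycin HCV replicon reporter; luciferase luminescence as measure of HCV replicon replication; test concentration not given here.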 The settings on record: Huh7 HCV replicon luciferase reporter, 48 h; higher = more signal.
Experiment [13] deals with Left-right determination factor 2 (Homo sapiens) (UniProt O00292). Description: small molecules binding LEFTY2 protein – biochemical, small-molecule microarray, 635 nm fluorescence scan, primary screen (AID 1110). The conditions noted are these: higher = more signal.
Experiment [14] has as its target Calmodulin-1 (Homo sapiens) (UniProt P0DP23). Description: small molecules binding calmodulin-1 with EGTA – biochemical, small-molecule microarray, Cy5-labelled CALM1, profiling panel (AID 1111).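 Note: labelled calmodulin applied in Tris saline Tween buffer holding calcium plus EGTA and DTT.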 The conditions noted are these: Cy5-CALM1 binding fluorescence, higher = more signal.
The target is the same in experiment [15]. Description: small molecules binding Ca-loaded calmodulin-1 – biochemical, small-molecule microarray, Cy5-labelled CALM1, plus calcium, artefact control for SMM control-protein annotation, profiling panel (AID 1112).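 Note: score merges spot fluorescence with signal to noise from triplicate slides.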 The conditions noted are these: Cy5-CALM1 binding fluorescence, higher = more signal.
A short description of experiment [16]: probe aWnt5a binding to arrayed compounds – biochemical, biotinylated probe, 635/667 nm fluorescence, primary screen (AID 1113).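 Note: score merges 667 nm fluorescence intensity with signal-to-noise per printed feature.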 The conditions noted are these: small-molecule microarray, higher = more signal.
Experiment [17] can be described thus: probe aShh binding to arrayed compounds – biochemical, biotinylated probe, 635/667 nm fluorescence, primary screen (AID 1114).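 Note: probe is biotin-labelled aShh protein from a stem cell growth factor screen; measures binding of labelled protein to compounds printed on the slide; score merges feature fluorescence at 667 nm with signal-to-noise.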 The conditions noted are these: small-molecule microarray, higher = more signal.
Experiment [18] is described as follows: probe aNog binding to arrayed compounds – biochemical, biotinylated probe, 635/667 nm fluorescence, primary screen (AID 1115).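 Note: probe is biotinylated aNog protein used at 0.15 µg/mL for 1 h at 4 C; z-score combines 667 nm fluorescence of each spot with its signal to noise.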 The conditions noted are these: small-molecule microarray, higher = more signal.
Experiment [19] addresses Torsin-1A-interacting protein 1 (Homo sapiens) (UniProt Q5JTV8). The experiment is described as follows: compound microarray binding of lysate hLAP1 – cell lysate, small-molecule microarray, COS7 lysate, 635/667 nm fluorescence, primary screen (AID 1116). The conditions noted are these: 635 nm fluorescence, higher = more signal.
The target of experiment [20] is Alpha-bungarotoxin (Bungarus multicinctus) (UniProt P60615). The experiment is described as follows: compounds binding labelled alpha-BTX control protein – biochemical, small-molecule microarray, Alexa647 label, 635/667 nm fluorescence, artefact control for SMM control protein annotation, profiling panel (AID 1117). The settings on record: alpha-BTX-A647 binding fluorescence, higher = more signal.
Alpha-bungarotoxin (Bungarus multicinctus), sequence (P60615 whole entry, looked up): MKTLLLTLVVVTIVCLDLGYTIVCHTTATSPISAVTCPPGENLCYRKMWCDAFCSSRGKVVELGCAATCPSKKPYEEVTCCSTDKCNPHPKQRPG

Torsin-1A-interacting protein 1 (Homo sapiens), sequence (Q5JTV8 whole entry, looked up): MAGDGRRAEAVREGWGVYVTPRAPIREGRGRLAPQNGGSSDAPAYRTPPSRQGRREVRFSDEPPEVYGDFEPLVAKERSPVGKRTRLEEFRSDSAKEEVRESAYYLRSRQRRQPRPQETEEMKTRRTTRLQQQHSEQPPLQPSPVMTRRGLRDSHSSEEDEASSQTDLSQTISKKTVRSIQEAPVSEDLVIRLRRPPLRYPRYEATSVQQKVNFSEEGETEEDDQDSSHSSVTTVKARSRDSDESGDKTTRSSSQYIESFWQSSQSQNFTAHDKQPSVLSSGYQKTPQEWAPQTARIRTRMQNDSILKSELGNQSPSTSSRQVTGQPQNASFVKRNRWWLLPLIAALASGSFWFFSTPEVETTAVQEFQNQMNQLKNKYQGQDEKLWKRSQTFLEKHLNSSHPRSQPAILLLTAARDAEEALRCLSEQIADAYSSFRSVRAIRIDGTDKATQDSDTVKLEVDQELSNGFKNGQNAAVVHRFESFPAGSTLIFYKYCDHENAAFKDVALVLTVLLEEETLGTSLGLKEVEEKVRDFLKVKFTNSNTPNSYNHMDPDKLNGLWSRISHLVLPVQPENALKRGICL
Follistatin-related protein 3 (Homo sapiens), sequence (O95633 whole entry, looked up): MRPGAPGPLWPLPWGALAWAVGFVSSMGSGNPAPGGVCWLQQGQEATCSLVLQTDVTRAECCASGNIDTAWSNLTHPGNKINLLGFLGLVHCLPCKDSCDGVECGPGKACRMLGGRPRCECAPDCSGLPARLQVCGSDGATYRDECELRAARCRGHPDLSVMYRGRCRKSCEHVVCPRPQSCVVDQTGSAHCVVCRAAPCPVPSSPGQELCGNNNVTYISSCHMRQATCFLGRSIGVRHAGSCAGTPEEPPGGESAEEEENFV
Fibroblast growth factor 10 (Homo sapiens), sequence (O15520 whole entry, looked up): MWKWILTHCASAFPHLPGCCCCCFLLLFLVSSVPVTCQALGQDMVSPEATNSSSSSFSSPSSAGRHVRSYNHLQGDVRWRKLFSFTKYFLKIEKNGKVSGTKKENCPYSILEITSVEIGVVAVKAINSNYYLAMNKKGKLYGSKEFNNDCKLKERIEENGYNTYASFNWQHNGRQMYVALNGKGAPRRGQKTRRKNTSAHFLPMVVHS
Dickkopf-related protein 1 (Homo sapiens), sequence (O94907 whole entry, looked up): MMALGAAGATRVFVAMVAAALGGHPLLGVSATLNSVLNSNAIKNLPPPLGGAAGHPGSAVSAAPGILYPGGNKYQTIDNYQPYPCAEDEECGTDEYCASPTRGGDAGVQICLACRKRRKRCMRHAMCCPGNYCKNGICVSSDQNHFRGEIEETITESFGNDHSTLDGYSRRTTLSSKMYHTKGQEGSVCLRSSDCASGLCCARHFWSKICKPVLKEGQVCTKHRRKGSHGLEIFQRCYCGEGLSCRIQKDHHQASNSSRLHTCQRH
Left-right determination factor 2 (Homo sapiens), sequence (O00292 whole entry, looked up): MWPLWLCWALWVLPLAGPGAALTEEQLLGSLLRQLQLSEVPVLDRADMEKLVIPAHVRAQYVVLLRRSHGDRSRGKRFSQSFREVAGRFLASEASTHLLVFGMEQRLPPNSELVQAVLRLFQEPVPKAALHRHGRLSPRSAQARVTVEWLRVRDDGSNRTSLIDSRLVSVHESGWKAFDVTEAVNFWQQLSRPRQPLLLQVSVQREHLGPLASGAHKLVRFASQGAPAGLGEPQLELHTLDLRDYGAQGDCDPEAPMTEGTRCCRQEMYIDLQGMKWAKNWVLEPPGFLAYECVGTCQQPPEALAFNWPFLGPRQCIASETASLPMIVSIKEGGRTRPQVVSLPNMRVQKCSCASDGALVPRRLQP
Epidermal growth factor receptor (Homo sapiens), sequence (P00533 whole entry, looked up): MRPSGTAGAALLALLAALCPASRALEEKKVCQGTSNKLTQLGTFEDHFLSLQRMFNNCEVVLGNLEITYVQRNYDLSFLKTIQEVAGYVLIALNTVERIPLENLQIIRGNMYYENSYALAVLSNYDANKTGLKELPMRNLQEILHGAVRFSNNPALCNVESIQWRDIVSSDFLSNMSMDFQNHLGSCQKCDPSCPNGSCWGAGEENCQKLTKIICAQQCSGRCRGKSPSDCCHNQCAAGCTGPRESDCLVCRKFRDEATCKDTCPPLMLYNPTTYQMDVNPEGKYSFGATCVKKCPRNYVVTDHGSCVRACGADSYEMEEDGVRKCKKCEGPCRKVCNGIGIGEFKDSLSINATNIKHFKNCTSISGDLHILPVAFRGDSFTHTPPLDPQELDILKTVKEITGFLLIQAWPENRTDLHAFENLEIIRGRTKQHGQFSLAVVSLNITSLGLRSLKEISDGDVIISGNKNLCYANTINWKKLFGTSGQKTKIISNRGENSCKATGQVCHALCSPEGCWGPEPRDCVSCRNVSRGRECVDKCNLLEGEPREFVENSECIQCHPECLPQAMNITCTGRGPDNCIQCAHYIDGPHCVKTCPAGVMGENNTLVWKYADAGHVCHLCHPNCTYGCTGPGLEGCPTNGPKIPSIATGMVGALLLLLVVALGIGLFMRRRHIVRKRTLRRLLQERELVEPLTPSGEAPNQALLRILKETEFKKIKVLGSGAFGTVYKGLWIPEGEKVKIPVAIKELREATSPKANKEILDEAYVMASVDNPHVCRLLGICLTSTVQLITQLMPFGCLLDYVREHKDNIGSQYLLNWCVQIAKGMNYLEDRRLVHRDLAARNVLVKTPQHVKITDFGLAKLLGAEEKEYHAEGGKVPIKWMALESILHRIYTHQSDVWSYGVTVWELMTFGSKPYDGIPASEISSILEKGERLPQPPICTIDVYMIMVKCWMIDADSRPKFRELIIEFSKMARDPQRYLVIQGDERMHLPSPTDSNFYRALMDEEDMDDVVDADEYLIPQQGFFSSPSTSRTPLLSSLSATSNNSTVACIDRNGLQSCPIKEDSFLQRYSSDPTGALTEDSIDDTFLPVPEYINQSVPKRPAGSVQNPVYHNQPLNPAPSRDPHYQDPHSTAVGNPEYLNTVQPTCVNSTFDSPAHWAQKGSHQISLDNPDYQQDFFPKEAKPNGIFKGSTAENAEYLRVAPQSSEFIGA

As for `O=C1C2C=CC(C(O)Cc3ccccc3)N(Nc3ccc([N+](=O)[O-])cc3)C2C(=O)N1c1ccccc1` (stereo not given), the composite z-score in experiment [1] was 1.04; in experiment [2] it was 1.07; in [3] it was 0.498; in experiment [5] it was 0.653; in experiment [6], 0.539; in experiment [7], 0.277. Also, the composite z-score in experiment [8] is 0.576; in experiment [9], -0.0044; in [10], 0.582; in experiment [11], 0.508; in experiment [13], 0.0886; in experiment [14], 0.417. Also, the composite z-score came to 0.426 in experiment [15]; 0.159 in experiment [16]; 0.203 in experiment [17]; 0.905 in [18]; 0.937 in experiment [19]; 0.307 in experiment [20]. The z-score is 0.843 (inactive) in experiment [4] and -0.531 in [12].

`CCCC=C(CCC)[C@@H](NS(=O)(=O)c1cccc(C(F)(F)F)c1)c1ccc(C(=O)OC)cc1`: the composite z-score is 0.935 in experiment [1]; 1.55 in [2]; 1.06 in [3]; -0.67 in [5]; 0.37 in [6]; -1.1 in experiment [7]. Further, the composite z-score in experiment [8] is -0.271; in [9], -0.553; in experiment [10], -0.507; in experiment [11], 1.19; in experiment [13], -0.81; in [14], 0.266. The composite z-score in experiment [15] is -0.385; in [16], 1.12; in [17], 1.06; in experiment [18], 2.97; in [19], 0.209; in experiment [20], 0.398. The z-score in [4] was -0.489 (inactive); in experiment [12], -0.0175.

In the case of `CC1=C([C@H](O)CCc2ccccc2)[C@H](CO)[C@@H]2C(=O)N(Cc3ccccc3)C(=O)[C@@H]2C1`, the composite z-score in [1] is 0.0539; in experiment [2], -0.264; in experiment [3], -0.551; in [5], 0.27; in experiment [6] it was -0.453; in experiment [7], -0.176. Moreover, the composite z-score in experiment [8] worked out at 0.785; in [9] it was 0.28; in experiment [10], 0.317; in experiment [11] it was 0.0933; in [13], 0.334; in experiment [14] it was 0.62. The composite z-score in [15] was -0.503; in experiment [16], -0.0644; in [17], -0.289; in experiment [18] it was -0.27; in experiment [19] it was 0.421; in experiment [20] it was 1.71. In addition, the figures for the z-score in [4] and in experiment [12] were -0.46 (inactive) and -0.266, respectively.

For `COCCOC(=O)N1C(=O)[C@@]2(c3cc(C#CCCO)ccc31)[C@H](c1ccc(OCCO)cc1)N1[C@H](c3ccccc3)[C@H](c3ccccc3)OC(=O)[C@H]1[C@@H]2C(=O)NC[C@H](O)c1ccccc1`, the composite z-score in [1] is 1.3; in experiment [2], 0.0564; in experiment [3] it was -0.0641; in experiment [5], 1.31; in [6], 1; in experiment [7], 0.776. Further, the composite z-score in experiment [8] came to 1.41; in experiment [9], 0.923; in experiment [10], 0.701; in experiment [11] it was 1.39; in [13] it was 0.795; in experiment [14], 0.969. Besides, the composite z-score is 0.003 in [15]; -0.001 in experiment [16]; -0.0904 in experiment [17]; -0.213 in experiment [18]; 1.29 in [19]; 1.05 in [20]. In addition, the figures for the z-score in [4] and in experiment [12] were -0.6 (inactive) and -1.13, respectively.

Regarding `CO[C@H]1COC(=O)[C@@H](Cc2ccccc2)NC(=O)[C@@H](C)COC(=O)CC=C[C@@H]1C`, the composite z-score in experiment [1] is 0.318; in [2], -0.63; in [3], -1.46; in experiment [5] it was 0.42; in experiment [6] it was -0.0524; in experiment [7], 0.954. Also, the composite z-score in experiment [8] is 0.439; in experiment [9], 0.913; in [10] it was 1.31; in experiment [11], -0.661; in experiment [13] it was 0.831; in experiment [14] it was -2.36. For the same molecule, the composite z-score in [15] is -2.14; in experiment [16], -0.133; in [17] it was -0.124; in experiment [18], -0.234; in [19], -0.0159; in experiment [20] it was -0.39. The z-score is 0.105 (inactive) in [4] and 0.413 in experiment [12].

In the case of `O=C/C=C/c1ccc(/C=C/c2ccccc2)cc1`, the composite z-score was -0.636 in [1]; -0.287 in [2]; 0.616 in experiment [3]; -0.77 in [5]; -0.386 in experiment [6]; 0.193 in [7]. The composite z-score in experiment [8] is 0.233; in experiment [9] it was -0.278; in experiment [10] it was 1.47; in experiment [11], -1.48; in experiment [13], 0.0281; in [14], -0.858. In addition, the composite z-score was -0.584 in experiment [15]; -0.0585 in [16]; -0.0886 in experiment [17]; -0.489 in experiment [18]; 0.2 in experiment [19]; 0.129 in [20]. For the same molecule, the results for the z-score in experiment [4] and in experiment [12] were -0.653 (inactive) and 0.783, respectively.

`COc1ccc([C@H]2C[C@H]3C(Br)=C[C@]2(OC)C(=O)[C@]32CO2)cc1`: the composite z-score in experiment [1] is 0.488; in experiment [2] it was -0.0499; in experiment [3], 0.348; in experiment [5], 1.05; in experiment [6], 0.083; in [7], -0.0387. Further, the composite z-score in experiment [8] is -0.0092; in experiment [9] it was 0.239; in experiment [10], 0.504; in experiment [11] it was -0.681; in experiment [13] it was 0.219; in [14], -0.408. In addition, the composite z-score in [15] was -0.668; in experiment [16], -0.113; in experiment [17] it was -0.0769; in [18], -0.176; in [19] it was 0.42; in experiment [20], -0.268. Also, the z-score in experiment [4] is 1.49 (inactive); in experiment [12], -2.26.

Consider `C=C[C@H](OC)[C@@H](OC(=O)Nc1ccc(SC)cc1)c1ccc(OC)c(O)c1`, for which the composite z-score was 0.0729 in experiment [1]; -0.276 in experiment [2]; 0.241 in experiment [3]; -0.337 in experiment [5]; -0.392 in [6]; -0.915 in experiment [7]. Also, the composite z-score in [8] is -1.4; in [9], -0.559; in [10] it was -0.778; in experiment [11] it was 0.318; in experiment [13] it was -0.784; in experiment [14], -0.414. Also, the composite z-score in experiment [15] was 0.319; in experiment [16], -0.176; in [17], -0.0626; in [18], -0.15; in experiment [19] it was 0.324; in experiment [20], -0.508. The z-score in [4] was -1.84 (inactive); in experiment [12], 0.899.
